The nature of test [1]: Nuclear factor erythroid 2-related factor 2/antioxidant responsive element (Nrf2/ARE) small molecule agonists: qHTS cell viability counter screen in human keratinocytes (AID 1919968; active = well fitted cell-killing curve with a large enough effect in the repeat runs; also: nearly all actives have a fitted effect of over 55% in size). In short, it runs like this: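 HaCaT ARE reporter line, 1,500 cells/well; 5 h settle, 37 C/5% CO2; cpd in DMSO pinned; 23 h exposure; CellTiter-Fluor, 1 h; fluorescence.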
Test [2] can be described thus: Nuclear factor erythroid 2-related factor 2/antioxidant responsive element (Nrf2/ARE) small molecule agonists: luciferase reporter gene qHTS assay in human keratinocytes (AID 1919969). Also: nearly all actives have a fitted effect of over 35% in size.
A short description of test [3]: G protein-coupled receptor (GPCR) small molecule agonists, calcium flux assay: HEK293 wild type cell line counter screen (AID 1920065). In short, it runs like this:
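Kinetic fluorescence at Ex/Em 480/540, recorded every second over 3 min, served as the read-out after compound addition. Each compound was tested at 15 concentrations in triplicate on cells pre-loaded with calcium dye for 1 h.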

The nature of test [4]: p53 small molecule agonists, cell-based qHTS assay with human liver microsomes (AID 1963577).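 Also: p53 response element beta-lactamase reporter cells with liver microsomes plus NADPH.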 A digest of the protocol: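 Metabolically competent format: test substances, human liver microsomes and NADPH (both 0.5 mg/mL final) incubated with p53RE-bla cells 16 h at 37 C. Beta-lactamase reporter signal then quantified by fluorescence.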
A short description of test [5]: p53 small molecule agonists, cell-based qHTS assay with rat liver microsomes (AID 1963578). A digest of the protocol:
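Each plate received p53RE-bla cells, then compound, then rat liver microsomes and NADPH (both 0.5 mg/mL final). Plates were held 16 h at 37 C, and beta-lactamase activity was detected with LiveBLAzer over 2 h.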

The nature of test [6]: p53 small molecule agonists, cell-based qHTS assay with human liver microsomes: qHTS cell viability counter screen (AID 1963579). Also: nearly all actives have a fitted effect of over 45% in size. In short, it runs like this: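 Tox21 library compounds, delivered from DMSO stocks, were tested on p53RE-bla cells together with 0.5 mg/mL human liver microsomes and 0.5 mg/mL NADPH (final) over 16 h at 37 C; CellTiter-Glo luminescence served as the cytotoxicity measure.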

A short description of test [7]: p53 small molecule agonists, cell-based qHTS assay with rat liver microsomes: qHTS cell viability counter screen (AID 1963580). Also: nearly all actives have a fitted effect of over 45% in size. A digest of the protocol: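 p53RE-bla HCT-116 cells (4,000/well) rested 5 h at 37 C, then given Tox21 compounds in DMSO with rat liver microsomes (0.5 mg/mL final) plus NADPH (0.5 mg/mL final) for 16 h at 37 C. Viability read by CellTiter-Glo luminescence after 30 min at room temperature.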

Test [8] is described as follows: p53 small molecule agonists, cell-based qHTS assay: qHTS cell viability counter screen (AID 1963581). Also: nearly all actives have a fitted effect of over 45% in size. In short, it runs like this:
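HCT-116 p53RE-bla cells, 4,000/well, plated 5 h before compound pin transfer; 16 h at 37 C; bla substrate 2 h RT; then CellTiter-Glo, 30 min RT, luminescence.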

The nature of test [9]: p53 small molecule agonists, cell-based qHTS assay (AID 1963582; active = well fitted activation curve with a large enough effect in the signal ratio in the repeat runs, not every such curve was filed as active; the % refers to the signal ratio). A digest of the protocol:
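Reporter line: p53RE-bla. Pre-incubation 5 h, 37 C, 5% CO2; compound (DMSO, pin tool) 16 h, 37 C; B/G FRET substrate 2 h RT; fluorescence intensity read.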

For test [10], the target named is 5-hydroxytryptamine receptor 2A (Homo sapiens) (UniProt P28223). The test can be described thus: 5-hydroxytryptamine receptor 2A (HTR2A) small molecule antagonists, cell-based qHTS assay (AID 1963586). Also: nearly all actives have a fitted effect of over 45% in size. A digest of the protocol:
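Antagonist-mode intracellular calcium assay: DOI (4 nM) added after 5 min compound pre-incubation at room temperature to dye-loaded HTR2A-CHO cells. Fluorescence followed for 3 min, sampled every second.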

For test [11] the target is unchanged. The experiment in a line: 5-hydroxytryptamine receptor 2A (HTR2A) small molecule agonists, cell-based qHTS assay (AID 1963587). Also: nearly all actives have a fitted effect of over 30% in size. In short, it runs like this:
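HTR2A-CHO cells, plated 18 h at 37 C/5% CO2, dye-loaded 1 h at 37 C; compounds in DMSO added by pin tool (agonist mode). Intracellular calcium flux read as kinetic fluorescence on FDSS over 2 min at 1 s intervals.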

The target of test [12] is Muscarinic acetylcholine receptor M1 (Homo sapiens) (UniProt P11229). The experiment in a line: Cholinergic receptor muscarinic 1 (CHRM1) small molecule antagonists, cell-based qHTS assay (AID 1963588). Also: nearly all actives have a fitted effect of over 40% in size. In short, it runs like this: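 CHRM1-CHO calcium-flux assay, antagonist mode. Cells were seeded 18 h, dye-loaded 1 h at 37 C and given compound for 5 min at RT, then acetylcholine was added at 50nM. FDSS fluorescence was read 3 min; 15 concentrations, three runs.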
Sequence of Muscarinic acetylcholine receptor M1 (Homo sapiens) (P11229 whole entry, looked up): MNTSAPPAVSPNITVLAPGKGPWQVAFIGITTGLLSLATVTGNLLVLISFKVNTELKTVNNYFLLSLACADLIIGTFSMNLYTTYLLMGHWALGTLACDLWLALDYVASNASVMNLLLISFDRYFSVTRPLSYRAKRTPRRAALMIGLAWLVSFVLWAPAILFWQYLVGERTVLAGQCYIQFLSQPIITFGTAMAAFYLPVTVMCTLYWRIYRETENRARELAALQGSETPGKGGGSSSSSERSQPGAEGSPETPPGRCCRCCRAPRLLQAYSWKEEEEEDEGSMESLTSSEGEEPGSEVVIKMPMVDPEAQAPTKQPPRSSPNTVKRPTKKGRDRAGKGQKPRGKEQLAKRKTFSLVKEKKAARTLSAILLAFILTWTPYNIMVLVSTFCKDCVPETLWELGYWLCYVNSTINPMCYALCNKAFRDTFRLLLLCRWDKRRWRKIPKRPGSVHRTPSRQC

Test [13] shares this target. The test can be described thus: Cholinergic receptor muscarinic 1 (CHRM1) small molecule agonists, cell-based qHTS assay (AID 1963589). Also: nearly all actives have a fitted effect of over 35% in size. In short, it runs like this: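 Human M1 in stable CHO line; 18 h plating, 1 h dye load 37 C; cpd added (agonist mode); Ca2+ fluorescence kinetic read, 1 s intervals; 15 conc, 3 runs.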
Test [14] can be described thus: cAMP Responsive Elements (CRE) small molecule agonists, cell-based qHTS assay (AID 1963590). In short, it runs like this: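 HEK 293T CRE-bla, 2,000 cells/well, 18 h preincubation 37 C/5% CO2; cpds (DMSO) pinned, 3 h; LiveBLAzer B/G FRET substrate, 2 h RT.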
Test [15] is described as follows: cAMP Responsive Elements (CRE) small molecule antagonists, cell-based qHTS assay (AID 1963591; active = well fitted inhibition curve with a large enough effect in the signal ratio in the repeat runs, not every such curve was filed as active; the % refers to the signal ratio). In short, it runs like this: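 Beta-lactamase reporter read by FRET substrate (LiveBLAzer B/G) after 2 h at room temperature. CRE-bla HEK293T cells had received compound plus 0.25 uM (final) NKH477 for 3 h at 37 °C.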
The target in test [16] is Beta-2 adrenergic receptor (Homo sapiens) (UniProt P07550). The test can be described thus: Adrenergic beta2 receptor (ADRB2) small molecule antagonists, cell-based qHTS assay (AID 1963592). Also: series mostly up to about 92 µM; nearly all actives have a fitted effect of over 50% in size. A digest of the protocol: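 Cells (CHO, stable ADRB2 overexpression) incubated 18-20hr at 37C; compounds added from DMSO; agonist mix (1nM isoproterenol, 100uM IBMX, 25uM Ro-20-1724) added; 0.5hr RT; d2-cAMP and anti-cAMP-cryptate added; 1hr RT; 665/615 nm read.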
Sequence of Beta-2 adrenergic receptor (Homo sapiens) (P07550 whole entry, looked up): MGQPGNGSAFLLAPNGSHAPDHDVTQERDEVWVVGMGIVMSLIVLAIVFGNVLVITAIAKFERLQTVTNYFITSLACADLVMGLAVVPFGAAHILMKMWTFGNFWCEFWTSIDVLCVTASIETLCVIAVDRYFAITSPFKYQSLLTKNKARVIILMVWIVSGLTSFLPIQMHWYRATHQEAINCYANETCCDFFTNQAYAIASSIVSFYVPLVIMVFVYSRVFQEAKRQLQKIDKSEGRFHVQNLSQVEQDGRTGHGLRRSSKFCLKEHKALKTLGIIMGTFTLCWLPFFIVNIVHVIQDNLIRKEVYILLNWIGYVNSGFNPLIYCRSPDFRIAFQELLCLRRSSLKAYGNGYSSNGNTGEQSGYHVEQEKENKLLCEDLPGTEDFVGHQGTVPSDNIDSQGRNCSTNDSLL

In test [17] the target is D(2) dopamine receptor (Homo sapiens) (UniProt P14416). The experiment in a line: Dopamine D2 receptor (DRD2) small molecule agonists, cell-based qHTS assay (AID 1963594). Also: nearly all actives have a fitted effect of over 35% in size. In short, it runs like this: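 HEK293 cells stably expressing DRD2 were cultured 24 h at 37 C, then given Ro20-1724 (0.1 mM final) and compounds for 10 min at room temperature. NKH477 (200nM) was then added for 30 min. cAMP was read by HTRF.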
Sequence of D(2) dopamine receptor (Homo sapiens) (P14416 whole entry, looked up): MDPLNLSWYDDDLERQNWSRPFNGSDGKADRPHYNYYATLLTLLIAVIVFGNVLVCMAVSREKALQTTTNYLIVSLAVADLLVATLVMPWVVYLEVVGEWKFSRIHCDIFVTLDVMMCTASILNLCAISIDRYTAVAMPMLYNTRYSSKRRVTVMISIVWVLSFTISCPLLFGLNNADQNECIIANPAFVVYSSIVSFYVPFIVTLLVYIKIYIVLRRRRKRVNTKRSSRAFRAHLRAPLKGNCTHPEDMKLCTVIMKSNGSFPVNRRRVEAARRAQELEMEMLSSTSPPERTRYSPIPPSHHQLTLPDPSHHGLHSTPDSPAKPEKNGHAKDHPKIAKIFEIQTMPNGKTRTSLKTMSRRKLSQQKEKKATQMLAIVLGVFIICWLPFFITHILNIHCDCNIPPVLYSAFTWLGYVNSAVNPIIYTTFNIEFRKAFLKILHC

For test [18] the target is unchanged. The experiment in a line: Dopamine D2 receptor (DRD2) small molecule antagonists, cell-based qHTS assay (AID 1963595; active = well fitted inhibition curve with a large enough effect in the signal ratio in the repeat runs, with a control signal flat; the % refers to the signal ratio; also: potency is read from the fitted curve at half-maximal effect). In short, it runs like this:
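Human DRD2 antagonist qHTS measuring cAMP by HTRF. The cells are exposed to compound for 10 min, then to NKH477 (200 nM) and quinpirole (12 nM) for 30 min at RT, with Ro20-1724 (0.1 mM) present throughout.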

Test [19] deals with Gonadotropin-releasing hormone receptor (Homo sapiens) (UniProt P30968). The experiment in a line: Human gonadotropin-releasing hormone receptor (GnRHR) small molecule agonists, calcium flux assay in GnRHR-HEK293 cells (AID 1920063). Also: nearly all actives have a fitted effect of over 35% in size. In short, it runs like this: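 GnRHR-HEK293, 1500 cells/well, 18 h 37 C/5% CO2; Ca dye 1 h 37 C; cpd pinned (DMSO), agonist mode; kinetic FL 480/540, 3 min, 1 s reads; 15 conc, n=3.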
Sequence of Gonadotropin-releasing hormone receptor (Homo sapiens) (P30968 whole entry, looked up): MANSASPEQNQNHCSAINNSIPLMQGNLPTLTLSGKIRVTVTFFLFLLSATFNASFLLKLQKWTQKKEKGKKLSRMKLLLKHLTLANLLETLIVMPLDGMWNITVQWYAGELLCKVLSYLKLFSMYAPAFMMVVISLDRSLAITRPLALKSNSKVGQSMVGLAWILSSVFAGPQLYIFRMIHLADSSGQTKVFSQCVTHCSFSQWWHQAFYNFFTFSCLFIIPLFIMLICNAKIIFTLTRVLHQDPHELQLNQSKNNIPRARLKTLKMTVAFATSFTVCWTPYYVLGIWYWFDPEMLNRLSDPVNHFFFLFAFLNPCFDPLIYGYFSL

Test [20] deals with Beta-2 adrenergic receptor (Homo sapiens) (UniProt P07550). The experiment in a line: Adrenergic beta2 receptor (ADRB2) small molecule agonists, cell-based qHTS assay (AID 1963593).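 Also: CHO cells stably overexpressing human ADRB2.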 In short, it runs like this: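 CHO cells stably over-expressing ADRB2 were plated overnight at 37C, then dosed with compounds plus a stimulation mix containing 100uM IBMX and 25uM Ro-20-1724 for 0.5hr at room temperature. cAMP was measured by HTRF competition, 1hr.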

Unmarked numbers belong to inactive results. Inconclusive results are not listed. Calls of active or inactive are those of the source. Unless noted, calls follow the shape of the full dose curve.
% is scaled to controls: 0 for no effect and ±100 for the full control effect.

Sequence of 5-hydroxytryptamine receptor 2A (Homo sapiens) (P28223 whole entry, looked up): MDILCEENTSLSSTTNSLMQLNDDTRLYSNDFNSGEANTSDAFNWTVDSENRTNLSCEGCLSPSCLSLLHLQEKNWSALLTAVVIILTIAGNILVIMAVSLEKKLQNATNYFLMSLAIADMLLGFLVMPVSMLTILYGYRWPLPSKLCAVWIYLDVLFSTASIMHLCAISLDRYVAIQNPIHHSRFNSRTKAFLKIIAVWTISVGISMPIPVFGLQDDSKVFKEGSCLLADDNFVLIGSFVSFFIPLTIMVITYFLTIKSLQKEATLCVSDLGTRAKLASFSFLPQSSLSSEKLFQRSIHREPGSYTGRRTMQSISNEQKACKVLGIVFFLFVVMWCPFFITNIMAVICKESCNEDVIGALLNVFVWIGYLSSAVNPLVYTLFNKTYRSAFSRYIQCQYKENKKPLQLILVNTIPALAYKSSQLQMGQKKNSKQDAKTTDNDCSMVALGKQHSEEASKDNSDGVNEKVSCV

As to `CC(C)=CC1CC(C)CCO1` (stereo unspecified), the Potency result in test [1], in test [2], in test [4], in [5], in [6] and in test [7] was “inactive” each time. The Potency result in test [8], in test [9], in test [10], in test [11], in test [12] and in [13] was “inactive” each time. The Potency result in [14], in test [15], in test [16], in [17] and in test [18] was “inactive” each time. Moreover, the outcome in test [3] was inactive.
For the compound `CC(C)(O)c1ccc(CNC(=O)c2cccnc2Oc2ccc3nonc3c2)cc1`, the Potency entry in [1], in [2], in test [19], in test [5], in [6] and in test [8] was “inactive” in each case. Further, the Potency result in test [9], in test [10], in test [11], in test [12], in [13] and in test [16] was “inactive” each time. In addition, the Potency entry in test [18] is “inactive”. For the same compound, the outcome in [3] was inactive.
With `CC(=O)Nc1ccc(C)cc1C`, the Potency entry in test [1], in test [2], in test [19], in test [5], in test [7] and in [8] was “inactive” in each case. Also, the Potency entry in test [10], in test [11], in test [13], in test [14], in test [15] and in test [16] was “inactive” throughout. Further, the Potency entry in [17] and in [18] was “inactive” in each case. Moreover, the outcome in [3] was inactive.
For `O=S(=O)(O)CCO`, the Potency entry in test [1], in test [2], in test [4], in test [5], in test [6] and in [7] was “inactive” each time. For the same compound, the Potency result in test [8], in [9], in test [10], in [11], in test [12] and in [13] was “inactive” throughout. Moreover, the Potency result in test [15], in [16] and in test [18] was “inactive” in each case. Besides, the outcome in [3] was inactive.
As for `O=C=NCc1cccc(CN=C=O)c1`, the activity change, negative = cytotoxicity is 3.98% [at 19 µM] in test [1], 2.85% [at 13.5 µM] in test [6], 10.6% [at 13.5 µM] in test [7] and 8.14% [at 13.5 µM] in test [8]. Moreover, in [2], the activity, positive = activation is -9.19% [at 19 µM]. Also, the activation in [3] was 0.869% [at 11.8 µM]; in [4], -0.418% [at 13.5 µM]; in test [5] it was 0.266% [at 13.6 µM]; in test [9], -3.35% [at 13.5 µM]; in test [11] it was 3.99% [at 15.9 µM]; in [14] it was 1.18% [at 19 µM]. Further, the activation in [17] was -2% [at 19 µM]. The values for the activity, negative = inhibition in [10] and in test [12] were 11.7% [at 12.7 µM] and -10.9% [at 12.6 µM], respectively. The activity change, negative = inhibition is 0.972% [at 18.9 µM] in test [15], -5.04% [at 19 µM] in test [16] and 2.32% [at 18.9 µM] in test [18]. Also, in test [20], the Potency result was “inactive”.
On to `CCN(CC)CCNC(=O)c1cc(S(C)(=O)=O)ccc1OC`, for which the Potency entry in test [1], in test [2], in test [4], in test [5], in test [6] and in test [7] was “inactive” each time. Besides, the Potency result in [8], in test [9], in [14], in [15], in [16] and in [20] was “inactive” throughout. In addition, the Potency entry in test [17] was “inactive”. Further, in test [3], the outcome was inactive. Besides, the Potency in test [18] was 15 µM (active).
Turning to `S=c1[nH][nH]c(=S)s1`, the Potency entry in test [1], in [2], in test [4], in [5], in [6] and in test [7] was “inactive” throughout. Besides, the Potency result in test [8], in test [9], in test [10], in test [12], in [13] and in test [14] was “inactive” in each case. Besides, the Potency entry in [16] and in test [18] was “inactive” throughout. The result in test [3] was inactive.

For the origin of these results see PubChem BioAssay (Tox21).
